Results on eight molecules are retold here after PubChem BioAssay (NCI).

Molecules are shown by their SMILES. The panel holds about 83,000 compounds, 20% with a hit somewhere; the sample as a whole holds those more often.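 Plates (96-well) were seeded with cells, treated with compound at one concentration, and incubated for 48 hours before percent growth was determined.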 Unmarked numbers belong to inactive results. Active and inactive are the calls of the source. How the source made its calls: active means growth percent below 10; inactive means the rest.

Test systems include NCI-H23 lung; NCI-H226 lung; NCI-H322M lung; HOP-62 NSCLC; NCI-H460 lung; HOP-92 NSCLC; NCI-H522 lung; A549/ATCC NSCLC; 786-0 renal; DU-145 prostate; K-562 leukemia; MALME-3M melanoma; MDA-MB-231 breast; RXF 393 renal; SF-268 CNS; SF-295 CNS; SF-539 CNS; UACC-257 melanoma; M14 melanoma; COLO 205 colon.
Common to all, as to assay: NCI-60 one-dose screen, 48 h (100 = growth as untreated, 0 = no growth, -100 = all killed)
Settings in all cases: 10 µM unless noted

In the case of `COc1ccc(-c2nc3ccccn3c2/C=C/C(=O)c2cc(OC)c(OC)c(OC)c2)cc1`, the growth in the experiment with NCI-H23 lung is 45.1%; in the experiment on NCI-H226 lung it was 71.7%; in the experiment with NCI-H322M lung, 73.2%; with HOP-62 NSCLC, 70.8%; with NCI-H460 lung, 34.4%; with HOP-92 NSCLC, 22.7%. In addition, the growth with NCI-H522 lung is 26.7%; with A549/ATCC NSCLC, 55.8%; in the experiment on 786-0 renal, 63.1%; with DU-145 prostate, 58.1%; in the experiment on K-562 leukemia, 49.8%; with MALME-3M melanoma, 43.3%. Moreover, the growth is 42.1% in the experiment on MDA-MB-231 breast; 43.9% in the experiment with RXF 393 renal; 38.2% in the experiment on SF-268 CNS; 123% in the experiment on SF-295 CNS; 8.84% (active) in the experiment on SF-539 CNS; 55.3% in the experiment on UACC-257 melanoma.
For the molecule `O=c1cc(-c2ccc(OCc3ccccc3)cc2)oc2c(I)c(OCc3ccccc3)cc(OCc3ccccc3)c12`, the growth with NCI-H23 lung is 103%; in the experiment with NCI-H226 lung, 90%; with NCI-H322M lung, 96.6%; in the experiment on HOP-62 NSCLC it was 125%; with NCI-H460 lung, 99.2%; in the experiment with HOP-92 NSCLC, 108%. The growth in the experiment with NCI-H522 lung was 91.5%; in the experiment on A549/ATCC NSCLC, 96.4%; with 786-0 renal it was 96.8%; with DU-145 prostate, 105%; in the experiment with K-562 leukemia, 84.3%; in the experiment on MALME-3M melanoma, 107%. Besides, the growth is 110% with MDA-MB-231 breast; 139% in the experiment with RXF 393 renal; 99% in the experiment with SF-268 CNS; 99% in the experiment with SF-295 CNS; 100% in the experiment on SF-539 CNS; 95.9% in the experiment on UACC-257 melanoma. In the experiment with M14 melanoma, the growth is 95.6%.
Regarding `COc1ccc(Oc2nc(Nc3ccc(N4CCCCC4)nc3)ncc2NC(=O)c2cc(OC)cc(OC)c2)cc1`, the growth is 68.8% in the experiment with NCI-H23 lung; 60.2% with NCI-H226 lung; 48.9% with NCI-H322M lung; 42.5% in the experiment on HOP-62 NSCLC; 19% in the experiment on NCI-H460 lung; 76.4% in the experiment with HOP-92 NSCLC. Also, the growth is 26.6% with NCI-H522 lung; 41.6% with A549/ATCC NSCLC; 39.6% with 786-0 renal; 40.7% in the experiment on DU-145 prostate; 18.6% in the experiment on K-562 leukemia; 64.4% in the experiment on MALME-3M melanoma. Also, the growth was 61.5% with MDA-MB-231 breast; 41% in the experiment on RXF 393 renal; 46.3% with SF-268 CNS; 23.7% in the experiment on SF-295 CNS; 21.3% in the experiment on SF-539 CNS; 59.4% in the experiment on UACC-257 melanoma. In the experiment with M14 melanoma, the growth is 32.3%.
Turning to `CCc1nc2ccccc2[nH]1`, the growth is 104% in the experiment on NCI-H23 lung; 99.7% with NCI-H226 lung; 110% with NCI-H322M lung; 105% with HOP-62 NSCLC; 102% with NCI-H460 lung; 99.7% in the experiment with HOP-92 NSCLC. The growth was 103% in the experiment with NCI-H522 lung; 107% with A549/ATCC NSCLC; 112% in the experiment on 786-0 renal; 125% with DU-145 prostate; 102% with K-562 leukemia; 122% in the experiment with MALME-3M melanoma. Further, the growth in the experiment on MDA-MB-231 breast is 103%; in the experiment with RXF 393 renal it was 113%; in the experiment on SF-268 CNS, 103%; in the experiment with SF-295 CNS it was 119%; in the experiment on SF-539 CNS, 104%; in the experiment with UACC-257 melanoma, 102%. The growth with M14 melanoma was 99.8%.
`CCOC(=O)c1c2c(c(C)n1C)-c1nn(Cc3ccc(OC)cc3)cc1CC2`: the growth in the experiment with NCI-H23 lung is 83.2%; in the experiment with NCI-H226 lung, 94.5%; in the experiment on NCI-H322M lung, 190%; in the experiment on HOP-62 NSCLC, 132%; in the experiment on NCI-H460 lung, 111%; with HOP-92 NSCLC, -0.787% (active). Further, the growth in the experiment with NCI-H522 lung was 90.7%; with A549/ATCC NSCLC, 91.9%; in the experiment with 786-0 renal it was 74.7%; in the experiment on DU-145 prostate, 106%; in the experiment on K-562 leukemia it was 69.1%; in the experiment with MALME-3M melanoma, 161%. Also, the growth was 98.2% in the experiment on MDA-MB-231 breast; 113% with RXF 393 renal; 103% with SF-268 CNS; 100% with SF-295 CNS; 111% in the experiment with SF-539 CNS; 113% in the experiment on UACC-257 melanoma.
With `CS(=O)(=O)c1ccc(-c2nc3cc(Cl)ccc3n2CC(=O)N/N=C/c2ccc(Cl)cc2)cc1`, the growth was 60.3% in the experiment with NCI-H23 lung; 84.8% in the experiment with NCI-H226 lung; 70.4% with NCI-H322M lung; 56.4% in the experiment with HOP-62 NSCLC; 48.7% in the experiment on NCI-H460 lung; 68.1% in the experiment on HOP-92 NSCLC. Further, the growth in the experiment on NCI-H522 lung is 46%; in the experiment with A549/ATCC NSCLC, 68.5%; with 786-0 renal it was 16.1%; in the experiment with DU-145 prostate, 70.1%; in the experiment with K-562 leukemia it was 17%; in the experiment on MALME-3M melanoma it was 46.6%. The growth in the experiment with MDA-MB-231 breast was 48.9%; with RXF 393 renal it was -25.1% (active); in the experiment on SF-268 CNS, 50.2%; with SF-295 CNS, -36.9% (active); in the experiment on SF-539 CNS it was -3.48% (active); with UACC-257 melanoma it was 67.7%. Also, the growth in the experiment on M14 melanoma is 61.2%.
For `COc1cc(/C=C/C(=O)c2cccc(-n3cc(-c4ccc(Cl)cc4)[nH]c3=O)c2)cc(OC)c1OC`, the growth is 52.3% with NCI-H23 lung; 81.4% with NCI-H226 lung; 92% in the experiment on NCI-H322M lung; 86.4% in the experiment on HOP-62 NSCLC; 54.7% in the experiment on NCI-H460 lung; 51.5% in the experiment on HOP-92 NSCLC. Further, the growth was 16.5% with NCI-H522 lung; 88.6% in the experiment on A549/ATCC NSCLC; 82.2% with 786-0 renal; 37.1% in the experiment with DU-145 prostate; 20.9% in the experiment on K-562 leukemia; 94.2% in the experiment with MALME-3M melanoma. Also, the growth is 76.7% with MDA-MB-231 breast; 53.6% with RXF 393 renal; 48.8% in the experiment with SF-268 CNS; 80.8% in the experiment with SF-295 CNS; 33.7% in the experiment with SF-539 CNS; 67.2% in the experiment on UACC-257 melanoma.
On to `CN(C)CCC(O)(Cc1ccccc1)c1ccccc1` (configuration not stated), for which the growth in the experiment with NCI-H23 lung is 100%; in the experiment with NCI-H226 lung, 115%; in the experiment on NCI-H322M lung, 120%; with HOP-62 NSCLC it was 111%; with NCI-H460 lung, 112%; in the experiment on HOP-92 NSCLC it was 106%. The growth in the experiment on NCI-H522 lung was 116%; with A549/ATCC NSCLC, 106%; with 786-0 renal, 105%; in the experiment on COLO 205 colon, 107%; with K-562 leukemia, 103%; in the experiment with MALME-3M melanoma, 114%. Moreover, the growth with MDA-MB-231 breast was 108%; with RXF 393 renal, 117%; in the experiment on SF-295 CNS it was 103%; with SF-539 CNS it was 103%; with UACC-257 melanoma, 111%.
